Results taken from publication PMC4336329 (PLoS ONE, 2015).
The campaign covered roughly 310,000 compounds. About 14,000 (4.5%) showed an effect of 50% or more. The effect is printed as a negative number. The full list was thinned out, with strong results kept by preference.

target: human ether-à-go-go-related gene (hERG) potassium channel (human, UniProt Q12809); assay: primary screen, population patch clamp on CHO cells stably expressing hERG; higher = less effect of the substance
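Also: peak tail current of the secondary pulse compared with the same well before compound.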

Chain of human ether-à-go-go-related gene (hERG) potassium channel (Q12809 whole entry, looked up): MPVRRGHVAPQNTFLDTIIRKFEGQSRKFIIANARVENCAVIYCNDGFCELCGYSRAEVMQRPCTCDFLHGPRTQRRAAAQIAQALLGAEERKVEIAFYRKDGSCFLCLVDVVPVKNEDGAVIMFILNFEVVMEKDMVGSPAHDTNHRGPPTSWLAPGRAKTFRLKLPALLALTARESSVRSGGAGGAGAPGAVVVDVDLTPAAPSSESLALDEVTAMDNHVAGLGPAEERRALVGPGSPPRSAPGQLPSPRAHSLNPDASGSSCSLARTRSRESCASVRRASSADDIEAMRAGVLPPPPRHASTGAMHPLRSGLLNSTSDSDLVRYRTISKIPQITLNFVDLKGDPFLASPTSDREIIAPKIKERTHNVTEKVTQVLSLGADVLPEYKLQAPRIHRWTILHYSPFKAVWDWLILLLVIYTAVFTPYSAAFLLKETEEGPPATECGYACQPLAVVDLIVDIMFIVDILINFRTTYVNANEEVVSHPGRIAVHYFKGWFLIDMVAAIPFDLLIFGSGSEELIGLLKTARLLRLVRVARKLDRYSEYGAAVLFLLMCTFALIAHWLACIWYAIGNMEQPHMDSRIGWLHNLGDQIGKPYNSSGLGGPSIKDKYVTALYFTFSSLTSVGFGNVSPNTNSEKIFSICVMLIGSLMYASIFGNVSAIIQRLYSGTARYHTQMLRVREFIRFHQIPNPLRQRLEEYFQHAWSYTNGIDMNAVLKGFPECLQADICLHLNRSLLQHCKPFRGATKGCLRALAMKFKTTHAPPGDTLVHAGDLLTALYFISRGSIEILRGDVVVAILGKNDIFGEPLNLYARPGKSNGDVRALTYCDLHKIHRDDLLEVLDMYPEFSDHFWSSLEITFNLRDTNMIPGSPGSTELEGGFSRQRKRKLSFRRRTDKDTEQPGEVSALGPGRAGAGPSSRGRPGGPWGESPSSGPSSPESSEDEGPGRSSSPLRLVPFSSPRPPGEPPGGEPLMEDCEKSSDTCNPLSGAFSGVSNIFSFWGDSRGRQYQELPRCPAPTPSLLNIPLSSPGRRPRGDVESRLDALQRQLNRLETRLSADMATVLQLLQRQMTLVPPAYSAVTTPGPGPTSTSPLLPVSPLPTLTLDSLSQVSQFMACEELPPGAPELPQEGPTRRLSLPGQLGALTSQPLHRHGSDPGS

Row | Structure (SMILES) | hERG current change (%, negative = inhibition) at 10uM [%]
1 | CC1Cc2ccccc2N1C(=O)CN1CCC(n2nnc3cc(C(F)(F)F)ccc32)CC1 (centres unmarked) | -67.2
2 | CCOC(=O)c1c(C)oc(/N=C/c2ccccc2O)c1C#N | 7.61
3 | CCCn1c(-c2cccc([N+](=O)[O-])c2)nc2c1c(=O)[nH]c(=O)n2Cc1ccccc1 | -66.4
4 | COCCN(Cc1cc2c(C)cc(C)cc2nc1Cl)C(=O)c1ccccc1F | 44.3
5 | CCN1C(=O)C(CC(=O)Nc2ccc(F)cc2)N(CCCN2CCN(c3ccc(F)cc3)CC2)C1=S (centres unmarked) | -62.2
6 | Cc1ccc(-n2c(SCC(=O)Nc3ccc4c(c3)OCO4)nnc2-c2ccoc2C)cc1 | -42.2
7 | CC1CCN(S(=O)(=O)c2ccc(NC(=O)CCN3C(=O)C4CC=CCC4C3=O)cc2)CC1 (centres unmarked) | -25.3
8 | CN(c1ccccc1)S(=O)(=O)c1ccc(Cl)nc1 | 10.8
9 | CC(C)c1nc2oc3c(NCc4cccnc4)ncnc3c2c2c1CCC2 | -50.2
10 | O=C(c1ccc(F)cc1)N1C2CCC1CC(O)(c1ccc(F)cc1)C2 (centres unmarked) | -20.6
11 | O=C(Nc1ccc(Oc2cccnc2)cc1)C1CCN(Cc2cc(Cl)ccc2O)CC1 | -45.9
12 | COc1ccc(OCC(=O)Nc2ccc(N3CCN(C(=O)c4ccccc4)CC3)c(Cl)c2)cc1 | -19.4
13 | CCCCn1c(SCC(=O)c2ccccc2)nc2ccsc2c1=O | 1.38
14 | COc1ccc(OC)c(CN2CCC(CO)(CCOc3ccccc3)CC2)c1 | -76.2
15 | COc1ccc(C2c3c(ncn(CCN4CCOCC4)c3=N)Oc3ccc4ccccc4c32)cc1OC (centres unmarked) | -16.6
16 | Cc1ccc(C)c(SCC(=O)Nc2cccnc2Cl)c1 | 0.545
17 | O=C(c1ccc2c3c(cccc13)CC2)C1CCCN(Cc2cccnc2)C1 (centres unmarked) | -63.4
18 | Cc1ccn2c(Nc3ccccc3)c(-c3ccccn3)nc2c1 | -10.8
19 | CC(C)(C)NC(=O)CSC(=Nc1ccccc1F)NC#N | -0.709
20 | c1ccc(CSc2nnc3ccc(-c4cccs4)nn23)nc1 | 3.64
21 | CSc1ccc(CN2CCCC(CO)(Cc3ccccc3)C2)cc1 (centres unmarked) | -60.7
22 | Cc1ccc(Nc2nc(NCCCN3CCOCC3)nc(N)c2[N+](=O)[O-])cc1C | -5.15

Row | Structure (SMILES) | hERG current change (%, negative = inhibition) at 10uM [%]
23 | Cc1ccc(CNC(=O)COC(=O)CSc2ccc(Br)cc2C)cc1 | 10.9
24 | O=C(CN1CCN(S(=O)(=O)c2ccc(Cl)cc2)CC1)Nc1ccc2c(c1)OCO2 | -65
25 | O=C(CO/N=C/c1ccc(Cl)cc1Cl)NNC(=O)c1ccc(Cl)cc1Cl | 3.17
26 | Cc1cccc(Oc2ccc(N)cc2)c1 | -12
27 | CN1CCc2[nH]c3ccc(C(=O)NN)cc3c2C1 | 5.22
28 | CCOc1ccccc1C(=O)NCc1ccc2c(c1)OCO2 | -12.1
29 | Cc1ccc(-c2noc(CN3CCN(c4ccccc4F)CC3)n2)cc1 | 8.71
30 | Cc1c(C(=O)NCCSCc2ccco2)cccc1[N+](=O)[O-] | -5.94
31 | Cc1cc(-c2ccccc2)c(C#N)c(SCC(N)=O)n1 | -3.47
32 | COc1ccc(Cl)cc1C(=O)Nc1ccncc1 | -26.2
33 | O=C(c1ccco1)N1CCN(Cc2c(Cl)cccc2Cl)CC1 | -8.42
34 | CCOC(=O)CN1C(=N)N(c2nc(NC(C)C)nc(OC)n2)CC1=O | -13.1
35 | CC1CN(CCOCCSc2ccc(Cl)cc2)CC(C)O1.O=C(O)C(=O)O (centres unmarked) | -23.3
36 | Cc1ccc(C)c(NC(=O)CN2C(=O)CNC2=O)c1 | 0.955
37 | CCN(CC)CCCOc1ccc(C)cc1Br | -69
38 | COc1ccc(-c2ccc(Nc3ccc(S(=O)(=O)N4CCCC4)cc3)nn2)cc1OC | 6.55
39 | Cc1cccc(C)c1NC(=O)CSc1nnc(-c2ccncc2)n1Cc1ccco1 | -29.2
40 | CC1CCC(C(C)C)C(OC(=O)Cn2c(COc3ccccc3)[n+](C)c3ccccc32)C1.[Cl-] (centres unmarked) | -80.4
41 | Cc1csc(=O)n1CCC(=O)OCc1nnc(-c2ccc([N+](=O)[O-])cc2)o1 | -67.3
42 | COc1cc(-c2nnc(-c3ccncc3)o2)ccc1OCc1ccccc1 | 4.05
43 | C=CCc1ccccc1OCC(O)CNC (centres unmarked) | 12
44 | COc1ccc(OC)c2sc(N(CCCN(C)C)C(=O)c3ccc(S(=O)(=O)N4CCc5ccccc5C4)cc3)nc12.Cl | -8.54

Row | Structure (SMILES) | hERG current change (%, negative = inhibition) at 10uM [%]
45 | CC(NC(=O)c1nn(C)c2c1CS(=O)(=O)c1ccccc1-2)c1ccccc1 (centres unmarked) | -13.1
46 | CCN(CC(=O)NCc1cccs1)C(=O)c1ccc(S(=O)(=O)N(C)C)cc1 | 48.6
47 | O=C(CCNS(=O)(=O)c1ccc(OC(F)(F)F)cc1)N1CCN(C/C=C/c2ccccc2)CC1 | -81.5
48 | C/C(=N\NC(=O)c1cc(-c2ccccc2C)nc2ccccc12)c1cccnc1 | -10.3
49 | Cc1csc(NC(=O)CSc2nnc(CCNC(=O)c3cccs3)n2C)n1 | 8.1
50 | FC(F)(F)c1ccc(C2[C@H]3CN(CC4CCCCC4)[C@H](c4ccccc4)C34CC2(c2cccnc2)C4)cc1 (some centres unmarked) | 0.391
51 | O=C(Nc1ccnn1C1CCN(C2CCC2)CC1)c1cccc(F)c1 | -12.5
52 | COc1ccc(/C=N/Nc2nnc(Cc3ccc(OC)c(OC)c3)c(=O)[nH]2)cc1OC | 18.9
53 | O=C(NC1CCCc2c1cnn2-c1cc(F)cc(F)c1)c1cc[n+]([O-])cc1 (centres unmarked) | -37.1
54 | O=c1[nH][nH]c(-c2ccccc2)c1C=Nc1ccc(Cl)cc1 | -23
55 | Nc1nc(NCCCN2CCOCC2)nc(Nc2ccc(Cl)cc2)c1[N+](=O)[O-] | 7.65
56 | COC(=O)[C@H](CC(C)C)NC(=O)N1CCC(C)CC1 | 16.7
57 | COCC(=O)N1CCC(n2nnc3cc(C(F)(F)F)ccc32)CC1 | -22
58 | COc1ccc(/C=N/NC2=NCCCCC2)cc1 | -43.7
59 | COc1ccc(CNC(=O)CN(C(=O)c2csnn2)c2ccc(F)cc2)cc1 | -5.15
60 | CCC(C)c1ccc(NC(=O)COc2c(F)c(F)c(C(F)(F)F)c(F)c2F)cc1 (centres unmarked) | -57.4
61 | Cl.Clc1ccc(CN2C3=NCCCN3c3ccccc32)cc1 | -75.1
62 | COc1c(Cl)cc(Cl)cc1C(=O)Nc1ccc(CN2CCOCC2)cc1 | 8.37
63 | COc1ccc(NC(=O)c2cccc(C#N)c2)cc1NS(=O)(=O)c1ccc(F)cc1 | 8.63
64 | CCC(=O)N1CCc2cc(S(=O)(=O)CCC(=O)NC3CCCCC3)ccc21 | 5.33
65 | COc1cccc(CN2CC(C(=O)N3CCCC3)CCC2=O)c1 (centres unmarked) | 19.4
66 | CC(C)C(=O)Nc1c2c(nc3c1CCC3)CCCC2 | 5.23

Row | Structure (SMILES) | hERG current change (%, negative = inhibition) at 10uM [%]
67 | CCOc1ccc(-n2ccnc2SCC(=O)Nc2nnc(CC)s2)cc1 | -11.9
68 | Clc1ccc(-c2cn3nc4c(nc3n2)CCCC4)cc1 | -15.3
69 | COCCCn1c(C23CC4CC(CC(C4)C2)C3)n[nH]c1=S | -5.2
70 | CCCOc1ccc(C(=O)NNC(=O)c2cccc(S(=O)(=O)N3CCN(C(C)=O)CC3)c2)cc1OC | -13.8
71 | O=C(CN1C(=O)NC2(CCCC2)C1=O)OCCOc1cccc(Cl)c1 | -7.43
72 | COc1ccccc1N1CCN(S(=O)(=O)/C=C/c2ccccc2)CC1 | -11.3
73 | CCOc1ccc(C(=S)N2CCOCC2)cc1 | -13.2
74 | Cc1ccc(NC2=C(Cl)C(=O)OC2OC(=O)c2ccc(C)cc2)cc1 (centres unmarked) | -51.7
75 | Cc1cc(C(=O)OCC(=O)Nc2nccs2)c2ccccc2n1 | 1.22
76 | O=C1N=C(N2CCOCC2)S/C1=C/c1cccs1 | -5.52
77 | COc1ccc(NC(=O)COC(=O)CNS(=O)(=O)c2ccc(F)c(F)c2F)cc1OC | 21.3
78 | Cc1ccc(CN2CCN(c3cccc4[nH]ccc34)CC2)cc1 | -60.4
79 | COc1ccc(N2CCN(c3nc4ccccn4c(=O)c3/C=C(\C#N)S(=O)(=O)c3ccccc3)CC2)cc1 | -2.49
80 | Cc1ccc(SCCNC(=S)Nc2cc(C)ccc2C)cc1 | 4.34
81 | COCCNC(=O)c1cccc(OC2CCN(Cc3ccc(F)cc3OC)CC2)c1 | -23.1
82 | CCCCN1C=C(C(=O)OC)C(c2ccccc2C(F)(F)F)C(C(=O)OC)=C1 | -1.84
83 | Cc1ccc(-n2[nH]c(C)c(C=Nc3ccc(S(=O)(=O)N4CCOCC4)cc3)c2=O)c(C)c1 | -7.6
84 | Cc1ccc(S(=O)(=O)N/N=C/c2cn(C)nc2C)cc1 | -2.68
85 | O=C(NCC1CCCO1)c1ccc(NC(=O)c2ccc([N+](=O)[O-])cc2)cc1 (centres unmarked) | -2.58
86 | CC1CCN(CC(=O)N2CCCc3c2c(=O)oc2ccc(OCc4ccccc4)cc32)CC1 | -10.5
